Potency, max response and caspase-3 activation data for 7 compounds are collected here from PubChem BioAssay (NCATS).

Test [1] in a line: Cell Viability - Jurkat (AID 426;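 active = dose-dependent loss of cell ATP signal giving a full or clear fitted curve, ranked by lower potency value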;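 note: potency is the fitted concentration of half-maximal effect; cells exposed to compound for 40 hours at 37 °C before ATP read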). The conditions noted are these: qHTS. The procedure, abridged: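 Cytotoxicity was scored as loss of cellular ATP, measured by luciferase-based luminescence, in Jurkat clone E6-1 cells after 40 h compound treatment; tamoxifen and doxorubicin served as positive controls.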
(In general: In qHTS, concentration-response curves come from the screen itself.)

The nature of test [2]: Cell Viability - LYMP2-004 (AID 966). Note: nearly all actives have a fitted effect of over 65% in size. Note: potency is the fitted concentration of half-maximal effect. The conditions noted are these: LYMP2-004 lymphoblastoid cell viability, qHTS; series mostly up to 92.2 µM. The procedure, abridged: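 Viable-cell number estimated from ATP luminescence (CellTiter-Glo) in 2500 human lymphoblastoid cells/well after 24 hr at 37 C with compound. AC50 fitted to the standard Hill equation.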
A short description of test [3]: Cell Viability - LYMP2-015 (AID 971). Note: nearly all actives have a fitted effect of over 55% in size. Note: potency is the fitted concentration of half-maximal effect. The conditions noted are these: LYMP2-015 lymphoblastoid cell viability; series mostly up to 92.2 µM. The procedure, abridged: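 AC50 values reflect Hill-model fits of ATP-based luminescence (CellTiter-Glo) from a human lymphoblastoid line, 2500 cells/well, treated 24 hr at 37 C.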
Test [4] is described as follows: Cell Viability - LYMP2-019 (AID 973).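 Note: cells exposed to compound for 24 h at 37 °C; nearly all actives have a fitted effect of over 55% in size.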 Note: potency is the fitted concentration of half-maximal effect. The note with it: LYMP2-019 lymphoblastoid cell line viability; series mostly up to 92.2 µM. The procedure, abridged:
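AC50 values come from Hill-equation modelling of qHTS concentration-response curves, where viability is measured as luciferase-based ATP luminescence in the lymphoblastoid line after 24 hr compound exposure in complete culture medium.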

Test [5] is described as follows: Cell Viability - LYMP2-021 (AID 974).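 Note: compound exposure lasts 24 hours at 37 °C; nearly all actives have a fitted effect of over 55% in size.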 Note: potency is the fitted concentration of half-maximal effect. The conditions noted are these: LYMP2-021 lymphoblastoid cells viability; series mostly up to 92.2 µM. The procedure, abridged: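 In qHTS format, compounds are tested against 2500 lymphoblastoid cells per well for 24 h; viable cell number is inferred from ATP-driven luciferase light, and Hill-equation fitting yields AC50 values.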

Test [6] is described as follows: Cell Viability - LYMP2-006 (AID 978).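 Note: cells exposed to compound for 24 hours; nearly all actives have a fitted effect of over 60% in size.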 Note: potency is the fitted concentration of half-maximal effect. The conditions noted are these: LYMP2-006 lymphoblastoid cell viability, qHTS; series mostly up to 92.2 µM. The procedure, abridged:
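Human lymphoblastoid cells (LYMP2-006), 2500/well in complete medium, were treated with compound for 24 hr at 37 C. Cellular ATP was read by CellTiter-Glo luminescence after 30 min, and AC50 values came from Hill-equation fits of concentration-response data.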

Test [7] can be described thus: Cell Viability - LYMP2-007 (AID 979).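 Note: cells exposed to compound for 24 h before reading; nearly all actives have a fitted effect of over 60% in size.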 Note: potency is the fitted concentration of half-maximal effect. The note with it: LYMP2-007 lymphoblastoid cell viability; series mostly up to 92.2 µM. The procedure, abridged:
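Measured via luciferase-based ATP quantitation: lymphoblastoid cells, 24 hr compound exposure at 37 C, AC50 from Hill fits.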

The nature of test [8]: Cell Viability - LYMP2-008 (AID 980). Note: nearly all actives have a fitted effect of over 60% in size. Note: potency is the fitted concentration of half-maximal effect. The conditions noted are these: LYMP2-008 lymphoblastoid cell viability, qHTS; series mostly up to 92.2 µM. The procedure, abridged:
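Measured: ATP-dependent luminescence, proportional to viable cell number, in human lymphoblastoid cells treated 24 hr with compound in complete culture medium. Values are AC50s from Hill-equation modelling of qHTS titrations.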

Test [9] is described as follows: Cell Viability - LYMP2-014 (AID 983).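 Note: cells exposed to compound for 24 h at 37 °C; nearly all actives have a fitted effect of over 50% in size.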 Note: potency is the fitted concentration of half-maximal effect. The note with it: LYMP2-014 lymphoblastoid cells, viability qHTS; series mostly up to 92.2 µM. The procedure, abridged: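 Quantitative HTS in lymphoblastoid cells: 24 hr compound exposure, then CellTiter-Glo ATP luminescence. Positive control was tetraoctylammonium bromide, 6.4pM to 92 uM.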
Test [10] in a line: Cell Viability - LYMP2-018 (AID 985). Note: nearly all actives have a fitted effect of over 50% in size. Note: potency is the fitted concentration of half-maximal effect. The note with it: LYMP2-018 lymphoblastoid cells, viability (qHTS); series mostly up to 92.2 µM. The procedure, abridged: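 In this qHTS viability assay, cells are treated for 24 hr and cellular ATP is quantified by luciferase-based luminescence, with tetraoctylammonium bromide as positive control.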
Test [11] is described as follows: Cell Viability - LYMP2-020 (AID 986).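 Note: cells exposed to compound for 24 h at 37 °C; nearly all actives have a fitted effect of over 55% in size.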 Note: potency is the fitted concentration of half-maximal effect. The note with it: series mostly up to 92.2 µM. The procedure, abridged:
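Cells at 2500 per well receive a 24 hr compound exposure at 37 C. Viability is measured as ATP-dependent luciferase luminescence, with AC50 modeled from qHTS concentration-response curves.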

The nature of test [12]: qHTS assay for small molecule antagonists of retinoid X receptor alpha signaling (AID 588546).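 Note: cells stimulated with 9-cis-retinoic acid as agonist; % is set by controls: 0 for no effect and ±100 for the full control effect.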 The note with it: HEK293T RXRa-UAS-bla, beta-lactamase ratio, antagonist mode; measured here: W530 green channel, cytotoxicity proxy. The procedure, abridged:
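Beta-lactamase reporter inhibition, read as CCF4 fluorescence ratio (ex 405, em 460/530 nm) after 2 h at RT. HEK293T UAS-bla cells, 2500/well, were stimulated with 9-cis-RA at 500 or 100 nM final alongside test compound for 18 h at 37 C.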

Test [13] has as its target Voltage-gated inwardly rectifying potassium channel KCNH2 (Homo sapiens) (UniProt Q12809). Kind of test: qHTS Assay for Small Molecule Inhibitors of the Human hERG Channel Activity (AID 588834).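 Note: top concentration of the series differs between compounds; % is set by controls: 0 for no effect and ±100 for the full control effect; lower thallium flux fluorescence means stronger hERG block; nearly all actives have a fitted effect of over 50% in size.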 The note with it: U2OS BacMam hERG, FluxOR thallium flux fluorescence; series mostly up to 92.2 µM. The procedure, abridged: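 Thallium serves as surrogate for K+ influx through BacMam-delivered hERG in U2OS cells. Compounds are added for about 10 minutes after dye loading; stimulation buffer then starts flux, monitored kinetically on FDSS.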

Test [14] is described as follows: qHTS assay for small molecule agonists of the antioxidant response element (ARE) signaling pathway measured by Nrf2-dependant transcriptional activity - cell viability counter screen (AID 720653; active = well fitted curve in the direction sought with a large enough effect in the repeat runs; an effect the other way counts as inactive or inconclusive; note: % is set by controls: 0 for no effect and ±100 for the full control effect). The conditions noted are these: ARE-bla HepG2 viability, CellTiter-Glo ATP luminescence, 16 h; stronger effect = lower value. The procedure, abridged:
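Cytotoxicity counter screen: intracellular ATP quantified by CellTiter-Glo luminescence in the same ARE-bla HepG2 plates, after 16 h compound exposure and a 2 h beta-lactamase substrate step.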

Test [15] in a line: Cell Viability - Hek293 (AID 427;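 active = compounds whose dose-response curve shows a full or clear partial loss of cell viability, called from curve shape rather than a numeric limit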;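 note: potency is the fitted concentration of half-maximal effect; cells exposed to compound for 40 hours at 37 °C before reading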). The conditions noted are these: qHTS. The procedure, abridged: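 Luminescent ATP read-out (CellTiter-Glo, 20 min RT) after 40 hr compound exposure at 37 °C in complete medium. Signal normalized to DMSO (basal) and 100 uM tamoxifen (100% inhibition); concentration-response fitted with the standard Hill equation to give AC50.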
The nature of test [16]: Cell Viability - SK-N-SH (AID 435; calls by dose curve;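 note: potency is the fitted concentration of half-maximal effect; compound exposure lasted 40 h at 37 °C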). The note with it: SK-N-SH neuroblastoma cell viability qHTS. The procedure, abridged: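 SK-N-SH neuroblastoma cells (1500/well) treated 40 h at 37 °C in complete medium; viability read as cellular ATP by CellTiter-Glo luminescence. Normalized to DMSO and 100 uM tamoxifen; AC50 from Hill fits of qHTS concentration-response.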
Test [17] is described as follows: Cellular Toxicity (caspase-3) Jurkat (AID 655).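 Note: cells exposed to compound for 16 h at 37 °C before reading.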 The conditions noted are these: Jurkat caspase-3 activation, luminescence; caspase-3 activation: at 92.2 µM (top of the series), DMSO = 0%, tamoxifen = 100%. The procedure, abridged:
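Jurkat cells (5000/well) in complete medium exposed 16 h at 37 C; caspase-3/7 activity read by Caspase-Glo luminescence after 20 min at room temperature. Normalized to DMSO and 100 uM tamoxifen; AC50 from Hill fits.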

Test [18] can be described thus: Cell Viability - LYMP2-025 (AID 976).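 Note: cells exposed to compound for 24 h at 37 °C; plate controls were DMSO only for no effect and tetraoctylammonium bromide control for full effect.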 The note with it: LYMP2-025 lymphoblastoid cell viability; series mostly up to 92.2 µM. The procedure, abridged:
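Luminescent ATP readout after 24 hr treatment of a human lymphoblastoid line (LYMP2-025, 2500 cells/well, 37 C). Reagent developed 30 min at room temperature; AC50 fitted with the Hill equation.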

The nature of test [19]: Cell Viability - LYMP1-002 - Assay at 40 hr (AID 994).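 Note: 0% = DMSO only and full inhibition = 92 µM tetraoctylammonium bromide; nearly all actives have a fitted effect of over 60% in size.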 The note with it: LYMP1-002 lymphoblastoid cell viability; series mostly up to 92.2 µM. The procedure, abridged: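 Concentration-dependent ATP loss after 40 hr treatment at 37 C defined toxicity; AC50 values were obtained by fitting the standard Hill equation.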

Molecules are shown by their SMILES. Where “and” joins values, the source holds several entries; their conditions need not be identical. Equal values may be shown once. Results filed as inconclusive are left out. Calls of active or inactive are those of the source. Unless noted, calls come from the whole dose curve; as a rule, active = well fitted curve in the direction sought with a large enough effect; inconclusive = small, poorly fitted or top-dose-only effect, or another doubt; inactive = no such curve, though single readings can be large; an effect the other way counts as inactive or inconclusive.

Chain of Voltage-gated inwardly rectifying potassium channel KCNH2 (Homo sapiens) (Q12809 whole entry, looked up): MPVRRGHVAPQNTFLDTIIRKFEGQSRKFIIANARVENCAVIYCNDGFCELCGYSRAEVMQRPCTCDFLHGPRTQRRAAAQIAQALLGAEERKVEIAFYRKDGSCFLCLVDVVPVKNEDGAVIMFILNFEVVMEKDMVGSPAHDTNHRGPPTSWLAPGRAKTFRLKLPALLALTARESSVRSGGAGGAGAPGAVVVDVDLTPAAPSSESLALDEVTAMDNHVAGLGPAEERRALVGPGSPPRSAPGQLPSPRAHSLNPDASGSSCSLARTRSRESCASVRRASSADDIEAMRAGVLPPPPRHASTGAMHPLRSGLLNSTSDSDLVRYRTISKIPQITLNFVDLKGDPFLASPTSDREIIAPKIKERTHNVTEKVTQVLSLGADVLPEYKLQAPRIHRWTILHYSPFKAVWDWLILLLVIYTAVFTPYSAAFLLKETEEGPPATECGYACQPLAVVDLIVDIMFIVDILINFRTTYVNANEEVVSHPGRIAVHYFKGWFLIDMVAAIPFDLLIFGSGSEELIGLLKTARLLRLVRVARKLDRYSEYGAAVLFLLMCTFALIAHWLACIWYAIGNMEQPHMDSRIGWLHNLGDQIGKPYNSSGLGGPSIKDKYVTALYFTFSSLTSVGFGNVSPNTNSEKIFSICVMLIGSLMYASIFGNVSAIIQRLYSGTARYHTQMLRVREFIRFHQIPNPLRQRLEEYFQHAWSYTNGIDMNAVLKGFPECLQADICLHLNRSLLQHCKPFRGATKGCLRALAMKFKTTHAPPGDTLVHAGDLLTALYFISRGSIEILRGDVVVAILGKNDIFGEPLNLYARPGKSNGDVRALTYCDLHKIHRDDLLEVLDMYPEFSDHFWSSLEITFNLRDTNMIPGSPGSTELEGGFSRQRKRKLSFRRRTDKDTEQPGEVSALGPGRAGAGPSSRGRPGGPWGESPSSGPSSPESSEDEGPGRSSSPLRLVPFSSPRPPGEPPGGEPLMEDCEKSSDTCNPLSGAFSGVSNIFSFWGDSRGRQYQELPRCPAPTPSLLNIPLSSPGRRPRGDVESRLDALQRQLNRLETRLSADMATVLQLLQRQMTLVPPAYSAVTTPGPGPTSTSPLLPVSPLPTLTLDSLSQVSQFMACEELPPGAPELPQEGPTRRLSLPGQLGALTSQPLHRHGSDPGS

In the case of `CN1CSC(=S)N(C)C1`, the Potency is 57.6 µM (active) in test [1]; 31.6 µM (active) in test [2]; 31.6 µM (active) in test [3]; 31.6 µM (active) in test [4]; 39.8 µM (active) in test [5]; 39.8 µM (active) in test [6]. The Potency was 31.6 µM (active) in test [7]; 39.8 µM (active) in test [8]; 15.8 µM (active) in [9]; 12.6 µM (active) in [10]; 39.8 µM (active) in test [11]. The max response in test [12] is 5.73%; in test [14], -1.99% (inactive) and -0.305% (inactive). For the same compound, the Potency entry in test [13] is “inactive”.
As for `CC1CC(=O)O1` (stereo not drawn), the Potency in [1], in test [15] and in test [16] was > 92 µM (inactive) in each case. In test [17], the caspase-3 activation was -1.79% (inactive). Besides, the Potency entry in [2], in test [3], in [4], in test [5], in test [18] and in test [6] was “inactive” throughout. For the same compound, the Potency result in test [7], in [8], in test [9], in test [10], in test [11] and in [19] was “inactive” in each case. Also, the Potency result in test [13] was “inactive”. Moreover, the results for the max response in [12] and in test [14] were -1.73% and -3.76% (inactive), respectively.
On to `C=CCO`, for which the Potency in test [1], in [15] and in [16] was > 92 µM (inactive) each time. Further, the caspase-3 activation in [17] was 2.82% (inactive). For the same compound, the Potency result in test [2], in test [3], in test [4], in [5], in test [18] and in [6] was “inactive” in each case. Also, the Potency result in [7], in test [8], in [9], in test [10], in test [11] and in test [19] was “inactive” throughout. Also, in test [13], the Potency result was “inactive”. The max response was 1.87% in [12] and 1.93% (inactive) in [14].
In the case of `CCN(CC)N=O`, the Potency in test [1], in test [15] and in [16] was > 92 µM (inactive) throughout. For the same compound, the caspase-3 activation in [17] was 1.16% (inactive). Also, the Potency entry in [2], in test [3], in test [4], in test [5], in test [18] and in test [6] was “inactive” throughout. Besides, the Potency result in test [7], in test [8], in test [9], in [10], in [11] and in test [19] was “inactive” throughout. Moreover, the Potency entry in test [13] was “inactive”. For the same compound, the figures for the max response in test [12] and in test [14] were -3.04% and 2.46% (inactive), respectively.
Consider `CN(C)N=O`, for which the Potency in [1], in test [15] and in [16] was > 92 µM (inactive) throughout. Further, in test [17], the caspase-3 activation was 0.809% (inactive). Besides, the Potency result in test [2], in test [3], in test [4], in test [5], in test [18] and in [6] was “inactive” each time. Also, the Potency entry in test [7], in [8], in test [9], in test [10], in [11] and in [19] was “inactive” throughout. For the same compound, the Potency result in [13] is “inactive”. Further, the results for the max response in test [12] and in test [14] were 1.95% and -2.49% (inactive), respectively.
As to `N#CCCC#N`, the Potency in test [1], in [15] and in [16] was > 92 µM (inactive) throughout. In addition, the caspase-3 activation in test [17] was -0.151% (inactive). The Potency entry in test [2], in test [3], in test [4], in [5], in [18] and in test [6] was “inactive” in each case. The Potency result in test [7], in test [8], in test [9], in test [10], in [11] and in test [19] was “inactive” in each case. In [13], the Potency entry is “inactive”. In addition, the max response in test [12] was -8.53%; in test [14], 1.41% (inactive).
For the compound `CN(C)c1ccccc1`, the Potency in [1], in [15] and in test [16] was > 92 µM (inactive) throughout. Moreover, the caspase-3 activation in [17] was 0.927% (inactive). The Potency result in test [2], in [3], in [4], in [5], in test [18] and in [6] was “inactive” throughout. The Potency result in [7], in test [8], in test [9], in test [10], in [11] and in [19] was “inactive” each time. Further, the Potency result in test [13] is “inactive”. Besides, the max response in [12] was 5.14%; in [14] it was 12.1% (inactive).
